High-throughput results (PubChem BioAssay)
IL-2 act: qHTS of IL-2 Activators. activation, % (series mostly up to about 46 µM). IL-2 activation reporter assay, cell-based qHTS; stimulated with anti-CD3/CD4/CD28 beads; in transgenic mouse T cells. 360,000 compounds, 0.065% hits; in the data active = activation above about 50%; inconclusive = mostly about 30% to 49%; also: 0% is about no effect
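Using fluorescent plate cytometry, EGFP and DsRed are detected in transgenic mouse T cells stimulated 18 h at 37 degrees C with antibody-coated beads after 60 min compound pretreatment.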
a7 integrin act: qHTS for Activators of Integrin-Mediated Alleviation for Muscular Dystrophy; alpha7betagal myoblasts, beta-gal FDG fluorescence, 48 h; Potency, µM (highest dose often 38.3 µM), for the others: top-dose activation, hits mostly activators; 350,000 compounds, 0.064% hits; AID 624291, 2012;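 also: potency is read from the fitted curve at half-maximal effect; 100% = response of the positive control SU9516; nearly all actives have a fitted effect of over 60% in size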
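alpha7betagal+/- myoblasts (passage 13, 250/well) treated 48 h at 37C with compounds at 1:260 dilution of DMSO stock. Lysed, then beta-galactosidase activity read as FDG fluorescence (ex 480/em 540) after 30 min, with pre-read for autofluorescence.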
ClpP mod: qHTS Assay for Activators of ClpP; ATP-dependent Clp protease proteolytic subunit (Bacillus subtilis (strain 168)), P80244; purified B. subtilis ClpP, FRET peptide cleavage, 20 min; Potency, µM (titrated, usually from 57.5 µM), for inactives: top-dose activity change, negative = active; 340,000 compounds, 1.9% hits; active = well fitted falling curve with a large enough effect; inconclusive = small, poorly fitted or top-dose-only effect; inactive = no such curve, though single readings can be large or run the other way; also: potency is read from the fitted curve at half-maximal effect; the source files actives as falling curves though it sought activators and does not explain the sign; nearly all actives have a fitted effect of over 65% in size
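ClpP 10 microg/mL final, pH 8 Tris/KCl buffer with BSA, glycerol, Tween-20; compound pinned in; FRET-FV substrate; RT 20 min; Ex320/Em430; ΔFRET vs ADEP 5.8 microM, DMSO, no enzyme.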
Pin1 inh: qHTS Assay to Find Inhibitors of Pin1; Potency, µM (titrated, usually from 115 µM), for the others: top-dose activity, negative = inhibition, most hits filed as inhibitors; AID 504891, 2011; Pin1 FP peptide displacement, HiFluor488, 10 min; 390,000 compounds, 0.009% hits; active = well fitted inhibition curve with a large enough effect in the polarisation, with a control signal flat, not every such curve was filed as active; inconclusive = small, poorly fitted or top-dose-only effect, or effect the other way, or a change in a side signal; inactive = no such curve, though single readings can be large or run the other way; the % refers to the polarisation; also: potency is read from the fitted curve at half-maximal effect; % is scaled to controls: 0 for no effect and ±100 for the full control effect
Target sequence (Q13526 whole entry, looked up): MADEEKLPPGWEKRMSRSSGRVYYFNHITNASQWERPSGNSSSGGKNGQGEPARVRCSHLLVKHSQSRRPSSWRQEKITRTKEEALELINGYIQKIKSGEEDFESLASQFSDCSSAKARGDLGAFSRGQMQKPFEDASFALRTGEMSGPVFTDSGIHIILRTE
USP2a block: qHTS Assay for Inhibitors of Ubiquitin-specific Protease USP2a Using CHOP2 as the Reporter; USP2 core, Ub-CHOP2 coupled fluorogenic reporter, 485/531; Potency, µM (top dose mostly 38.3 µM), for the others: at the highest dose activity change, negative = inhibition, hits mostly inhibitors; 330,000 compounds, 0.01% hits;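 also: potency is read from the fitted curve at half-maximal effect; plate controls were DMSO wells for no effect and full inhibition by NEM control for full effect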
Target sequence (O75604 whole entry, looked up): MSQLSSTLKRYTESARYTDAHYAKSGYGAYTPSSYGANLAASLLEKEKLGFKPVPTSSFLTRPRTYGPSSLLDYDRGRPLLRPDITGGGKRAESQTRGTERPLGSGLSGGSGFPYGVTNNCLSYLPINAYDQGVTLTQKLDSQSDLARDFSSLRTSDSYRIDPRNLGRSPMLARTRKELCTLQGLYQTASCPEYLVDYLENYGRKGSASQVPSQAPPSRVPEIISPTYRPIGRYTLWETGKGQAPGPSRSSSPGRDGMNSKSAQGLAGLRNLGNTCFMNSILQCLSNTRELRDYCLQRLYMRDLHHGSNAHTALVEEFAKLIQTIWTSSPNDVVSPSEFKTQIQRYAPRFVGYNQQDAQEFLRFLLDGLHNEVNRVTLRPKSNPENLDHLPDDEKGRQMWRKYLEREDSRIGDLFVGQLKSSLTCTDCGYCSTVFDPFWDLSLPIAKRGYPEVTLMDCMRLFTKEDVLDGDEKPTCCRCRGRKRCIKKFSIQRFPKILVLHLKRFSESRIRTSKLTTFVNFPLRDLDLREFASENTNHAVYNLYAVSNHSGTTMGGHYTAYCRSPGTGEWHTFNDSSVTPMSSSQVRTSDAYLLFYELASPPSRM
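Cell-free coupled assay: 10nM USP2 core preincubated 30min RT with compound in Tris-HCl pH 8.0/CaCl2/CHAPS buffer, then 25nM Ub-CHOP2 and 25nM reporter substrate; fluorescence (Ex 485/Em 531) read after 60min RT, normalized to NEM inhibition, concentration-response curves fitted.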
PKM2 act: qHTS Assay for Activators of Human Muscle isoform 2 Pyruvate Kinase | Pyruvate kinase PKM (Homo sapiens), P14618 | purified PKM2, Kinase-Glo ATP luminescence, activation; response scale: 0% is enzyme alone, no compound | Potency, µM (series often up to 57.5 µM), for the others: at the top dose activation, actives largely listed as activators | 260,000 compounds, 0.34% hits | AID 1631, 2009; also: potency is read from the fitted curve at half-maximal effect; % is scaled to controls: 0 for no effect and ±100 for the full control effect; nearly all actives have a fitted effect of over 55% in size
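ATP formation by purified human PK-M2, quantified via coupled luciferase luminescence after 1 h at room temperature with 0.1 mM ADP and 0.5 mM PEP final.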
Numbers without * were called inactive; ? = inconclusive; . = not tested or not shown; [ ] = remark or other dose. Only some compounds are listed: those with a hit (about 1.9% of all), similar ones and a draw of the others. Unless noted, calls follow the shape of the dose curve; as a rule, active = well fitted curve in the direction sought with a large enough effect; inconclusive = small, poorly fitted or top-dose-only effect, or another doubt; inactive = no such curve, though single readings can be large; an effect the other way counts as inactive or inconclusive.

SMILES	IL-2 act	a7 integrin act	ClpP mod	Pin1 inh	USP2a block	PKM2 act
Cc1ccc(S(=O)(=O)N2CCN(C(=O)CCN3C(=O)c4ccccc4C3=O)CC2)cc1C	-2	8%	-2%	10%	-1%	5.6µM*
FC(F)(F)c1cccc(CNc2ncccc2-c2nc3cc(Cl)ccc3o2)c1	2	-10%	32µM*	0%	4%	-6%
CCOc1ccc(C(=O)NCCc2sc(-c3ccc(F)cc3)nc2C)cc1	.	.	25µM*	0%	.	.
CC(C)N1CCc2c(sc(N)c2C#N)C1	0	-30%	25µM*	?	9%	-5%
O=[N+]([O-])c1ccc(N2CCN(c3ccccc3)CC2)nc1	0	20%	.	5%	1%	.
CCC(C)Sc1nc2ccccc2c(=O)[nH]1 (stereo not given)	0	-9%	25µM*	1%	3%	2%
CCOc1ccccc1CNC(=O)c1cn(C)c(=O)c2c1c1ccccc1n2C	1	6%	11µM*	4%	1%	8%
S=C(c1ccc(Br)cc1)N1CCCC1	1	10%	25µM*	8%	1%	.
CCC1=C2CC[C@H]3C(=O)N(CC)C(=O)[C@H]3[C@H]2[C@@]2(C)C(=O)N(CC(=O)OC)C(=O)N2C1=O	.	.	.	.	.	10%
COC(CNC(=O)c1c[nH]c2ccc(S(=O)(=O)N3CCC4(CC3)OCCO4)cc2c1=O)OC	4	0%	22µM*	11%	1%	5%
CCN1CCc2c(sc(N)c2C#N)C1	0	19%	28µM*	?	3%	5%
CCn1cc(/C=N/NS(=O)(=O)c2ccc(OC)cc2)c(C)n1	0	23%	32µM*	4%	-3%	-5%
COc1ccc(/C=N/Nc2nnc(-c3ncc[nH]3)c3ccccc23)cc1	-1	-10%	-8%	?	1%	8%
COC(=O)NNC(=O)COc1ccc2ccccc2c1Br	0	19%	25µM*	4%	-1%	0%
O=c1c2ccccc2nc(/C=C/c2ccccc2)n1CCc1ccccc1	-3	14%	1%	-17%	-3%	4%
CCN(CC)CCCNc1nc2cc(OC)c(OC)cc2c2nc(-c3cccnc3)nn12	-3	-23%	2%	-1%	0%	-2%
COc1cc(NC(=O)c2cc(Cl)ccc2Cl)ccc1-c1cc2ccccc2oc1=O	-2	-12%	28µM*	14%	2%	-1%
Cc1cccc(-n2ccnc2SCC(=O)Nc2nccs2)c1	0	1%	2%	3%	3%	-2%
Nc1ncnc2c1c(-c1ccc(Oc3ccccc3)cc1)cn2C1CCCC1	-1	.	28µM*	11%	1%	.
CN(N=O)c1ccc(/C=C2\C=Cc3ccccc32)cc1	.	.	0%	.	.	.
O=C(Nc1cccnc1Cl)c1cnn2c1NC(=C1CC1)C=C2C(F)F	.	.	176%	.	.	.
O=C(Nc1ccc(-c2nc3ccccc3o2)cc1)c1ccc2c(c1)OCO2	-1	-30%	32µM*	13%	.	-2%
O=C(OCc1ccc2c(c1)OCO2)c1ccc(S(=O)(=O)N2CCCC2)cc1	0	-4%	-5%	2%	-5%	8.9µM*
O=[N+]([O-])c1ccc(Nc2nc(NCCN3CCOCC3)nc(Nc3ccc(I)cc3)n2)cc1	.	.	0%	.	.	.
O=C(NCc1ccc2c(c1)OCO2)C1CCN(S(=O)(=O)c2ccc(Br)s2)CC1	0	9%	-3%	5%	0%	?
SMILES	IL-2 act	a7 integrin act	ClpP mod	Pin1 inh	USP2a block	PKM2 act
Cn1c(=O)c2c(nc(Br)n2CC(=O)c2cccs2)n(C)c1=O	1	-16%	28µM*	10%	5%	3%
COC(CNC(=O)c1c[nH]c2ccc(S(=O)(=O)N3CCOCC3)cc2c1=O)OC	0	13%	4%	0%	0%	1%
COc1cccc(CNC(=O)C2CCN(S(=O)(=O)c3ccc4c(c3)OCCO4)CC2)c1	-2	-8%	1%	-1%	4%	11µM*
Cc1cnc(/C=C/c2ccc(N(C)C)cc2)cn1	.	.	5%	.	.	.
COCCCNC(=O)CSC1=Nc2ccccc2C2=NC(CC(=O)NCc3ccccc3)C(=O)N12 (stereo not given)	0	27%	28µM*	0%	1%	1%
CN(C)c1ccc(-c2nn3c(-c4cc(-c5ccccc5)n[nH]4)nnc3s2)cc1	.	.	?	6%	.	.
O=C(Cc1ccc(OCC2CCCCC2)cc1)NO	.	.	0%	.	.	.
COC(=O)c1cccc(NC(=O)c2cccnc2)c1	-2	10%	14µM*	?	-1%	7%
O=C(COC(=O)c1cccc2ccccc12)Nc1cccnc1Cl	-5	12%	16µM*	-7%	0%	6%
Cn1c2ccccc2c2nnc(SCC(=O)Nc3cccc(C(=O)O)c3)nc21	1	11%	0%	4%	7%	.
Cn1c2cc(Br)sc2c2cnn(Cc3c(F)cccc3F)c(=O)c21	.	.	.	.	-1%	.
O=C1C(Nc2ccccc2)=C/C(=N/S(=O)(=O)c2cccs2)c2ccccc21	-6	-47%	11µM*	?	2%	-18%
CC1(C)OC(=O)C2(Cc3c(F)cccc3N3CCCC32)C(=O)O1 (stereo not given)	.	.	.	-20%	.	.
Cc1cc(=O)oc2cc(NC(=O)COc3cccc(C(F)(F)F)c3)ccc12	0	-7%	3%	44%	0%	.
CCOc1ccc(Nc2nc(N)c(C(=O)c3ccccc3Cl)s2)cc1	.	.	-1%	17%	.	.
Cc1csc(C)[n+]1CCC1CCCCC1	.	.	-1%	.	.	.
C[C@@H](/C=C/c1ccc2ccccc2c1)C1COC(=O)C[C@H]1O (stereo not given in full)	.	.	.	4%	.	.
Oc1c(C(Nc2ccccn2)c2ccccc2)ccc2cccnc12 (stereo not given)	.	.	3%	.	.	.
COc1cc2[nH]c(=O)n(CCC(=O)NC3CCCC3)c(=O)c2cc1OC	1	9%	28µM*	-10%	2%	-11%
Cc1cccc(OC(C)c2ccnc3nc(/N=C/N(C)C)nn23)c1 (stereo not given)	-3	6%	28µM*	3%	1%	-3%
O=S(=O)(c1cccc(-c2nnc(SCc3nc4ccccc4s3)o2)c1)N1CCOCC1	-1	-36%	28µM*	?	-6%	-5%
CCCn1c(N)c(N(CCOC)C(=O)COC(=O)c2ccccc2NCCO)c(=O)[nH]c1=O	-4	18%	?	0%	0%	.
COc1cc(NC(=O)CSc2nnc3c4ccccc4n(C)c3n2)cc(OC)c1OC	.	.	0%	?	.	.
